# Tests used:
# Assay in all cases: DAPPL (digital affinity profiling via proximity ligation, sequencing); 10 mM Tris-HCl pH 7.5, 50 mM NaCl, 1 mM DTT, 4% glycerol, room temperature, 30 min; GST-TFs on glutathione beads, 16-mer random dsDNA library, 0.1% formaldehyde crosslink after washing; high values mean tight binding
# [1] = target: T1, FLI1 (Homo sapiens, UniProt Q01543 1-452); settings: protein: recombinant; tags: N-terminal GST; dsDNA, one strand shown
# T1 sequence: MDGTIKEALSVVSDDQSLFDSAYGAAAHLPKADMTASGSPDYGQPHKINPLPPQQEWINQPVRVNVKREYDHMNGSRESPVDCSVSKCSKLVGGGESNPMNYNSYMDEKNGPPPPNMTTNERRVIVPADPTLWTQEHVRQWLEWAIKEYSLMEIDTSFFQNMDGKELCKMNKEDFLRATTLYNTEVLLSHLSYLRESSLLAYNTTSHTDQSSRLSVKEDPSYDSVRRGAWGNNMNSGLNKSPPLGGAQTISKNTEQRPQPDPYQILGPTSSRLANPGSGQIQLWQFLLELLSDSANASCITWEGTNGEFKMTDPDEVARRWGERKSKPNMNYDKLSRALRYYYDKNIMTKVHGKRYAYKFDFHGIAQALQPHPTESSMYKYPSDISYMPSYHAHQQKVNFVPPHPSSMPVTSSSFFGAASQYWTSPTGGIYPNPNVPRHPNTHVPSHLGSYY
# Method in brief: (§1)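 Human transcription factors fused to GST were expressed in yeast, captured on glutathione beads, given DNA barcodes and pooled with a GST-only negative control. Pools were incubated with 200 nmole of a 16-mer random double-stranded DNA library in Tris/NaCl/DTT/glycerol buffer at room temperature for 30 min. They were then washed, crosslinked with 0.1% formaldehyde, proximity-ligated (BsaI/T4 ligase, 1 h, 37 °C), PCR-amplified and sequenced on an Illumina NextSeq500. Binding signal is each 6-mer's read frequency for a factor divided by its frequency for the GST control.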
# [2] = target: T2, ELK1 (Homo sapiens, UniProt P19419 1-428); settings: protein: recombinant; tags: N-terminal GST; dsDNA, one strand shown
# T2 sequence: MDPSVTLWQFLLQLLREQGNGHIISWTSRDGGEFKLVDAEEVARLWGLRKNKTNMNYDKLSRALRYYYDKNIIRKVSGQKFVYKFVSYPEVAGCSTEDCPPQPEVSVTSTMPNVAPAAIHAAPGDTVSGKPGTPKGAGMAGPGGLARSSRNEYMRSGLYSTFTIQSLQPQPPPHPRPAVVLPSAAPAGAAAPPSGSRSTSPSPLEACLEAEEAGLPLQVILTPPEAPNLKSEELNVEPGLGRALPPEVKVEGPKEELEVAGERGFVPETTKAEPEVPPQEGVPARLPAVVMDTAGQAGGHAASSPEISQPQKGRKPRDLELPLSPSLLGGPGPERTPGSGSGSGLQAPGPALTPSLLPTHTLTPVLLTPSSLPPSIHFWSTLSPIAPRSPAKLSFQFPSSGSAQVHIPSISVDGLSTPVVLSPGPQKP
# Method in brief: as §1
# [3] = target: T3, GABPA (Homo sapiens, UniProt Q06546 1-454); settings: protein: recombinant; tags: N-terminal GST; dsDNA, one strand shown
# T3 sequence: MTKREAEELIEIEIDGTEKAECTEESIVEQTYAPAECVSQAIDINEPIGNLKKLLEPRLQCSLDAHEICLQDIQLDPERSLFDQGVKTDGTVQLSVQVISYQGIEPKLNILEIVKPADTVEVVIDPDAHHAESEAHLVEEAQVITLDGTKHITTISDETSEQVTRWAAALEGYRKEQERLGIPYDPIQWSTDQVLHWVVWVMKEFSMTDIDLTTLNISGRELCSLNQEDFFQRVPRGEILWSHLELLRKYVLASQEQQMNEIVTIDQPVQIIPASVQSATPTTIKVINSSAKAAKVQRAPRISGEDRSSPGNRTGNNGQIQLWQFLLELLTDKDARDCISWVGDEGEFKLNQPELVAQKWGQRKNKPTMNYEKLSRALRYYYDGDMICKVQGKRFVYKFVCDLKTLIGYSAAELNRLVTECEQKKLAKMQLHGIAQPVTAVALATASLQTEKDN
# Method in brief: as §1
# [4] = target: T4, ERG (Homo sapiens, UniProt P11308 1-479); settings: protein: recombinant; tags: N-terminal GST; dsDNA, one strand shown
# T4 sequence: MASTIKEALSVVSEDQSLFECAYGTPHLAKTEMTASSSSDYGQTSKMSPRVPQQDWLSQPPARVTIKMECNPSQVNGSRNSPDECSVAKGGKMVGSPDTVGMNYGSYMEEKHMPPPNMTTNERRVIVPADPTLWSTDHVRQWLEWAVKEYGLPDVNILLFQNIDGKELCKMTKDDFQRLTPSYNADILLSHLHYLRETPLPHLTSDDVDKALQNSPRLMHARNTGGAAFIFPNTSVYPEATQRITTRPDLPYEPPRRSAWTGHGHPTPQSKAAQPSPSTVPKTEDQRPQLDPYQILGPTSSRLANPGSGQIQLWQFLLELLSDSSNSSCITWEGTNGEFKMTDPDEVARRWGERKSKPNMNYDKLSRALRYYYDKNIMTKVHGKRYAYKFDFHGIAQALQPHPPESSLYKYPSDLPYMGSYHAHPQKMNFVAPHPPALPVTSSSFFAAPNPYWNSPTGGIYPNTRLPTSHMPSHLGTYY
# Method in brief: as §1
# [5] = target: ELF1 (Homo sapiens, UniProt P32519 1-619); settings: protein: recombinant; tags: N-terminal GST; dsDNA, one strand shown
# Method in brief: as §1
# [6] = target: T5, EHF (Homo sapiens, UniProt Q9NZC4 1-300); settings: protein: recombinant; tags: N-terminal GST; dsDNA, one strand shown
# T5 sequence: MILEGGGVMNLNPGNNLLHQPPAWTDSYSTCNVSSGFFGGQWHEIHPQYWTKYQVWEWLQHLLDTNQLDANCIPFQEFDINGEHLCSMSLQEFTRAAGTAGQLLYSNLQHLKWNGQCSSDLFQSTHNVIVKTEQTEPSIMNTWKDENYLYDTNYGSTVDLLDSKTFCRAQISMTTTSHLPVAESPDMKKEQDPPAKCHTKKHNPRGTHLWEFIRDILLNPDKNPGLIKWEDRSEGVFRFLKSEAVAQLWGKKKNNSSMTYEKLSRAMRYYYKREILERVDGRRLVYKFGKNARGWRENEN
# Method in brief: as §1
# [7] = target: SPI1 (Homo sapiens, UniProt P17947 1-270); settings: protein: recombinant; tags: N-terminal GST; dsDNA, one strand shown
# Method in brief: as §1
# [8] = target: SPIB (Homo sapiens, UniProt Q01892 1-262); settings: protein: recombinant; tags: N-terminal GST; dsDNA, one strand shown
# Method in brief: as §1
# [9] = target: T6, ELK3 (Homo sapiens, UniProt P41970 1-407); settings: protein: recombinant; tags: N-terminal GST; dsDNA, one strand shown
# T6 sequence: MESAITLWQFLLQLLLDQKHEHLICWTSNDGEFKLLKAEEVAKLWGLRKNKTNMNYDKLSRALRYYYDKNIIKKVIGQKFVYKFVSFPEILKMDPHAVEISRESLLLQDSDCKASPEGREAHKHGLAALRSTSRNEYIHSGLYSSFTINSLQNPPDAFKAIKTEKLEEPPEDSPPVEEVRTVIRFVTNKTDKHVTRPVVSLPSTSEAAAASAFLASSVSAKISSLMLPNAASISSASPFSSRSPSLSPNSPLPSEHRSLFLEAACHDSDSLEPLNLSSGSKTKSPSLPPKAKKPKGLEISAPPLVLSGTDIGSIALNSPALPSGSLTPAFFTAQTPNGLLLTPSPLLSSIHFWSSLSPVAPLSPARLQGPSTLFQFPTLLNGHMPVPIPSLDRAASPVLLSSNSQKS
# Method in brief: as §1
# [10] = target: T7, FEV (Homo sapiens, UniProt Q99581 1-238); settings: protein: recombinant; tags: N-terminal GST; dsDNA, one strand shown
# T7 sequence: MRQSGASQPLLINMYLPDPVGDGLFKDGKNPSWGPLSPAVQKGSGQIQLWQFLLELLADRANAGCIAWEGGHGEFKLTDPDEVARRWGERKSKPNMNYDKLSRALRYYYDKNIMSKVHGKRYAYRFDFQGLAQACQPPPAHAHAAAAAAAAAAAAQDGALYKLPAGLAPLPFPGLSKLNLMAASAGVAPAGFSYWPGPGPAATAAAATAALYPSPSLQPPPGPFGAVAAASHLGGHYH
# Method in brief: as §1
# [11] = target: ETV5 (Homo sapiens, UniProt P41161 1-510); settings: protein: recombinant; tags: N-terminal GST; dsDNA, one strand shown
# Method in brief: as §1
# [12] = target: HSF1 (Homo sapiens, UniProt Q00613 1-529); settings: protein: recombinant; tags: N-terminal GST; chain copies: 3; dsDNA, one strand shown
# Method in brief: as §1
# [13] = target: T8, SPIC (Homo sapiens, UniProt Q8N5J4 1-248); settings: protein: recombinant; tags: N-terminal GST; dsDNA, one strand shown
# T8 sequence: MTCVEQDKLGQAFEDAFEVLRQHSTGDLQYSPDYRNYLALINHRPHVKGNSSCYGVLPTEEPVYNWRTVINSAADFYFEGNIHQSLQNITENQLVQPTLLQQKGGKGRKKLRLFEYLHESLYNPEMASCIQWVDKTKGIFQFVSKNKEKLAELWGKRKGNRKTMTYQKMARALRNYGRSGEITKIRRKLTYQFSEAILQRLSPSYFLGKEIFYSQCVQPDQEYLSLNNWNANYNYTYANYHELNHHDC
# Method in brief: as §1
# [14] = target: ELF4 (Homo sapiens, UniProt Q99607 1-663); settings: protein: recombinant; tags: N-terminal GST; dsDNA, one strand shown
# Method in brief: as §1
# [15] = target: T9, ELK4 (Homo sapiens, UniProt P28324-2 1-405); settings: protein: recombinant; tags: N-terminal GST; dsDNA, one strand shown
# T9 sequence: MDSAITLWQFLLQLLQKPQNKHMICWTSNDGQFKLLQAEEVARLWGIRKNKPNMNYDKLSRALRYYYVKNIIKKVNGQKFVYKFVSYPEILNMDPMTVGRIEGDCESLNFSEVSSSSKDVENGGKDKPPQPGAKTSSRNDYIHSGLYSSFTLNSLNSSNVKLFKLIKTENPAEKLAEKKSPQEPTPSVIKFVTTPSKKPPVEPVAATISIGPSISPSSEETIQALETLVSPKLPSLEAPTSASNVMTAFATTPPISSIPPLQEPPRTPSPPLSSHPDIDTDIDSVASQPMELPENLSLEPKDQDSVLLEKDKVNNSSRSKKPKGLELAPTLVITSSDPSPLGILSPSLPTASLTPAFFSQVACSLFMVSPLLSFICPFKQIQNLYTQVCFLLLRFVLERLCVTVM
# Method in brief: as §1
# [16] = target: T10, ETV2 (Homo sapiens, UniProt O00321 1-342); settings: protein: recombinant; tags: N-terminal GST; dsDNA, one strand shown
# T10 sequence: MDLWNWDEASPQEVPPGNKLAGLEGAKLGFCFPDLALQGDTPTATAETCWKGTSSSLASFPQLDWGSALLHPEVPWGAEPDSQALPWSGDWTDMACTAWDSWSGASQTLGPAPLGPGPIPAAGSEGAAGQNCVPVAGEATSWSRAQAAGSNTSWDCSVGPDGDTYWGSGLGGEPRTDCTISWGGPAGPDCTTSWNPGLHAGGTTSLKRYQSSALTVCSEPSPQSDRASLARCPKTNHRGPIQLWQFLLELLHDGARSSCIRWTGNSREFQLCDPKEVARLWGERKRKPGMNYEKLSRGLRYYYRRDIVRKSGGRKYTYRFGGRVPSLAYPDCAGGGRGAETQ
# Method in brief: as §1
# [17] = target: T11, ELF3 (Homo sapiens, UniProt P78545 1-371); settings: protein: recombinant; tags: N-terminal GST; dsDNA, one strand shown
# T11 sequence: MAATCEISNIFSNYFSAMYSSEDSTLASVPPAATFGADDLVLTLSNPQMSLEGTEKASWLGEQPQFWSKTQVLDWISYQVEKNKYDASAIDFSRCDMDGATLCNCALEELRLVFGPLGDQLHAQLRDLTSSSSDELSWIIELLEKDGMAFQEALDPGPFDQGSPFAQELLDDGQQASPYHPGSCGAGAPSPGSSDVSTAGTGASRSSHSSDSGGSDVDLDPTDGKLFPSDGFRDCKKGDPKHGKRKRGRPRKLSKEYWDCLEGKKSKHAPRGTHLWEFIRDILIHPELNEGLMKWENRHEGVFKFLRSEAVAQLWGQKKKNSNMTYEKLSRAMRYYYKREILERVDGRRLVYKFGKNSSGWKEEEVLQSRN
# Method in brief: as §1
# [18] = target: CRX (Homo sapiens, UniProt O43186 1-299); settings: protein: recombinant; tags: N-terminal GST; dsDNA, one strand shown
# Method in brief: as §1
# [19] = target: ETV1 (Homo sapiens, UniProt P50549 1-477); settings: protein: recombinant; tags: N-terminal GST; dsDNA, one strand shown
# Method in brief: as §1
# ETV5, sequence (P41161 whole entry): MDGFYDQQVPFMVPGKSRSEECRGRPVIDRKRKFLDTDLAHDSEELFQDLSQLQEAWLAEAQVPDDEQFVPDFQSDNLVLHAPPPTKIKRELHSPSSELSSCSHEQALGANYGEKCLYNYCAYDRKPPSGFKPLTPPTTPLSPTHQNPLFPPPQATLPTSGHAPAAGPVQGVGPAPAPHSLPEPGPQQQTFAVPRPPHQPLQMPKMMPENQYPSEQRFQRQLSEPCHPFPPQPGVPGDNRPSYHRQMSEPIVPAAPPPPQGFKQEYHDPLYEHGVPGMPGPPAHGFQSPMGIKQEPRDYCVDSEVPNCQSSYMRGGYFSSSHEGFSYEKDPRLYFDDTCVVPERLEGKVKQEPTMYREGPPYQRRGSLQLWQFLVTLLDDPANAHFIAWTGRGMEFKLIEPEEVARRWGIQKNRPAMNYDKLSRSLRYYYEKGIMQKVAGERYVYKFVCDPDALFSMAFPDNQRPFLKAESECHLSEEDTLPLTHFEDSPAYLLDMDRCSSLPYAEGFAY
# ELF4, sequence (Q99607 whole entry): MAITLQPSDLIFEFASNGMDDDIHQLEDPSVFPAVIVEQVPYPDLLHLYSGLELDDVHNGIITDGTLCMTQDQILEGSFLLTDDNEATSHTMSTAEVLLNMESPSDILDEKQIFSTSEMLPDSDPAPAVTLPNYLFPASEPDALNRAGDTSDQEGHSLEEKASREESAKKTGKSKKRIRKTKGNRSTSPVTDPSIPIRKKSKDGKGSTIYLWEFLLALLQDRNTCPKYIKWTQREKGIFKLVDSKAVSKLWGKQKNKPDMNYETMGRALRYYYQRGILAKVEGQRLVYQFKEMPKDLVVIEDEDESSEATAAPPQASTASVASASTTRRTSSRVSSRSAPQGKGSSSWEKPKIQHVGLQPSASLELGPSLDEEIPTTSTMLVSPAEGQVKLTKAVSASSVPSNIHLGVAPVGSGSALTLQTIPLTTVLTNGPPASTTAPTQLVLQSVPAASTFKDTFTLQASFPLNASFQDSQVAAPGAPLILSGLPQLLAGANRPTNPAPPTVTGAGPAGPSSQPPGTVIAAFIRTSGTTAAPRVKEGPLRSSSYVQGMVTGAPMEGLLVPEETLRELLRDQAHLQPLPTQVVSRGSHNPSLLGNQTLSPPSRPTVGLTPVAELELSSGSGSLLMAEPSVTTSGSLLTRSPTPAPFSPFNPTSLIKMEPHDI
# ELF1, sequence (P32519 whole entry): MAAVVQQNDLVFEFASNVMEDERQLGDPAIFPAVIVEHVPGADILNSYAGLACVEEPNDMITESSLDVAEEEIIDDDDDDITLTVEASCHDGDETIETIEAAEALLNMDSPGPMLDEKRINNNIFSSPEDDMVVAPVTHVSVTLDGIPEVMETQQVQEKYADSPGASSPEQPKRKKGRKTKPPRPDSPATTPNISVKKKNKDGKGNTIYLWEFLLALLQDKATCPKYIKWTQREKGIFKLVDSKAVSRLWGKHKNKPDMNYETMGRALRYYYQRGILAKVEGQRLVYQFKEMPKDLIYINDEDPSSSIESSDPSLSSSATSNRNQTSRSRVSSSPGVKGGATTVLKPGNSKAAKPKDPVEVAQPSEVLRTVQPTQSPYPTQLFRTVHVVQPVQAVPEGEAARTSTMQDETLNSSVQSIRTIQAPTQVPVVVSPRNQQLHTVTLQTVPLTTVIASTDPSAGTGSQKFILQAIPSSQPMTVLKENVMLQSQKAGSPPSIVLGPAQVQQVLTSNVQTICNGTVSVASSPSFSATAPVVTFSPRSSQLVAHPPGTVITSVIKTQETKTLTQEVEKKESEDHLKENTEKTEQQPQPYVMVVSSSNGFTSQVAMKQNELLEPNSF
# SPIB, sequence (Q01892 whole entry): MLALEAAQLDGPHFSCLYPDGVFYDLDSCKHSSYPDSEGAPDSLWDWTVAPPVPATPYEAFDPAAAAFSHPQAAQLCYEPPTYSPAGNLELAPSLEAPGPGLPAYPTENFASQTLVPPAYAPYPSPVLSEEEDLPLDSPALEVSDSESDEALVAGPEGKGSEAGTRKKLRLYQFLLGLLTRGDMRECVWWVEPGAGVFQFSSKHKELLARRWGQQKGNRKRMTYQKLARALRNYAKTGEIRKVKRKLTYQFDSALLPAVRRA
# ETV1, sequence (P50549 whole entry): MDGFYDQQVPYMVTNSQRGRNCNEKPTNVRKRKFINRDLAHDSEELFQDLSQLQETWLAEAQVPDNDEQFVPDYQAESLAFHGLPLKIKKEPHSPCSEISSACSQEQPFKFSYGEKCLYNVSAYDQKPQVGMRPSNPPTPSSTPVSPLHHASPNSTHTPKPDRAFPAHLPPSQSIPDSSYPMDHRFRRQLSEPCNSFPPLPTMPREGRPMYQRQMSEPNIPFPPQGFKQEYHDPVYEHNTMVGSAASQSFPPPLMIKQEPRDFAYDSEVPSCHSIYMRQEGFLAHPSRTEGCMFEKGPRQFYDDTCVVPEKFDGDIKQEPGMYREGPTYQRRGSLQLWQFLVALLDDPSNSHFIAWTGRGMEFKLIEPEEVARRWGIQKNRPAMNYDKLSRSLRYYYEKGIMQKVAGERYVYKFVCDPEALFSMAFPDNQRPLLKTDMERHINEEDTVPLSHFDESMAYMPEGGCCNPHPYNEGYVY
# CRX, sequence (O43186 whole entry): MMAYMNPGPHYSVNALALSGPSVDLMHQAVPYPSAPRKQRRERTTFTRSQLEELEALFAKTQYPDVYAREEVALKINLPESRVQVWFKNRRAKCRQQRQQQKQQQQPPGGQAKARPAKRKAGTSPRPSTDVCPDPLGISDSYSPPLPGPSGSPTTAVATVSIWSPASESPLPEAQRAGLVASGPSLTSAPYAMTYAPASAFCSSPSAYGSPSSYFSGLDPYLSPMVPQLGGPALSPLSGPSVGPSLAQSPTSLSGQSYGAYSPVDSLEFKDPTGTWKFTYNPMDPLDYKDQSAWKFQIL
# HSF1, sequence (Q00613 whole entry): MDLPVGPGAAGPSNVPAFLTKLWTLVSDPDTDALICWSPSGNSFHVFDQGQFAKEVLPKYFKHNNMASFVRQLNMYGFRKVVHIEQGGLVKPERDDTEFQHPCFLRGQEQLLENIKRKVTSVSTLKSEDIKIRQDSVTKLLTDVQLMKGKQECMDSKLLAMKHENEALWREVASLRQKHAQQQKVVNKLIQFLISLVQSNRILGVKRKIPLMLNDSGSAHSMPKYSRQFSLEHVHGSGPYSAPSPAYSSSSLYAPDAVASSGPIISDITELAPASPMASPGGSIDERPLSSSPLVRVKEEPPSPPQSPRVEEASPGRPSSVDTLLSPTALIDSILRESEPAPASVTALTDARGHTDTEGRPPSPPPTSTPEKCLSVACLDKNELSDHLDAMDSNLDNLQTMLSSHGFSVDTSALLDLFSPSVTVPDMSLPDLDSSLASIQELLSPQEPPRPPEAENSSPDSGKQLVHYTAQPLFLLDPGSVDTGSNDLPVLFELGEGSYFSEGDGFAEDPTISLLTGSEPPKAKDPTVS
sequence,measurement,setting,value
CGTTAA,binding signal,[1],"1.12 fold enrichment (6-mer frequency, TF over GST control)"
same,binding signal,[2],"1.17 fold enrichment (6-mer frequency, TF over GST control)"
same,binding signal,[3],"1.11 fold enrichment (6-mer frequency, TF over GST control)"
same,binding signal,[4],"1.17 fold enrichment (6-mer frequency, TF over GST control)"
same,binding signal,[5],"1.14 fold enrichment (6-mer frequency, TF over GST control)"
same,binding signal,[6],"1.1 fold enrichment (6-mer frequency, TF over GST control)"
same,binding signal,[7],"1.1 fold enrichment (6-mer frequency, TF over GST control)"
same,binding signal,[8],"1.13 fold enrichment (6-mer frequency, TF over GST control)"
same,binding signal,[9],"1.21 fold enrichment (6-mer frequency, TF over GST control)"
same,binding signal,[10],"1.18 fold enrichment (6-mer frequency, TF over GST control)"
same,binding signal,[11],"1.21 fold enrichment (6-mer frequency, TF over GST control)"
same,binding signal,[12],"1.31 fold enrichment (6-mer frequency, TF over GST control)"
same,binding signal,[13],"1.34 fold enrichment (6-mer frequency, TF over GST control)"
same,binding signal,[14],"1.12 fold enrichment (6-mer frequency, TF over GST control)"
same,binding signal,[15],"1.07 fold enrichment (6-mer frequency, TF over GST control)"
same,binding signal,[16],"1.36 fold enrichment (6-mer frequency, TF over GST control)"
same,binding signal,[17],"1.27 fold enrichment (6-mer frequency, TF over GST control)"
same,binding signal,[18],"1.7 fold enrichment (6-mer frequency, TF over GST control)"
same,binding signal,[19],"1.09 fold enrichment (6-mer frequency, TF over GST control)"
